# Laboratory results published in PubChem BioAssay (Tox21).
# Calls of active or inactive are those of the source. Calls follow the shape of the full dose curve.
# Target: Estrogen receptor (Homo sapiens) (UniProt P03372)
# Assay: qHTS assay to identify small molecule agonists of the estrogen receptor alpha (ER-alpha) signaling pathway in the presence of an antagonist (AID 1259383); also: top concentration of the series differs between compounds; nearly all actives have a fitted effect of over 15% in size
# Conditions: VM7Luc4E2 cells, ERE-luciferase, +ICI-182,780, 22 h; series mostly up to 92.4 µM
# Excerpt: National Center for Advancing Translational Sciences [NCATS] NIH Chemical Genomics Center [NCGC] U.S. Environmental Protection Agency [EPA] National Institutes of Environmental Health Sciences [NIEHS] National Toxicology Program [NTP] Assay overview: Estrogen receptor (ER), a member of nuclear hormone receptor plays an important role in development, metabolic homeostasis and reproduction. Two subtypes of ER, ER-alpha and ER-beta, have similar expression patterns with some uniqueness in both types. Endocrine disrupting chemicals (EDCs) and their interactions with steroid hormone receptors like ER causes disruption of normal endocrine function. Therefore, it is important to understand the effect of environmental chemicals in ER signaling pathway. For identifying ER agonists, VM7Luc4E2 cell line has been used in the current assay. VM7Luc4E2 cell line (provided by Denison MS, University of California) endogenously expresses full-length ER-alpha and is stably transfected with a plasmid containing four estrogen responsive elements (ERE) upstream of a luciferase reporter gene. This current screening for measuring luciferase reporter gene activity using VM7Luc4E2 cells against Tox21 10K library collection is a confirmation study on agonist mode screening in presence of ER-antagonist (ICI-182,780) at 10.0nM final concentration.
# Assay Protocol Summary: VM7Luc4E2 cells were cultured in phenol red free assay medium containing 10% charcoal stripped FBS for 5 days prior to the assay. The cells were dispensed at 4,000 cells in 4uL of assay medium per well into white wall/solid-bottom 1536-well plates (Corning Life Sciences, Corning, NY) using a Multidrop Combi (Thermo Fisher Scientific Inc., Waltham, MA) dispenser. After the assay plates were incubated at 37C and 5% CO2 for 24hr, 1uL of 10.0nM (final concentration) ICI-182,780 or assay buffer was added using two separate tips of Flying Reagent Dispenser (FRD, Aurora Discovery, San Diego, CA). Then 23nL of compounds dissolved in DMSO at 15 concentrations and positive controls or DMSO only was transferred to the assay plates by a Pintool station (Wako, San Diego, CA). The assay plates were incubated at 37C and 5% CO2 for 22hr. For luciferase read, 4uL/well ONE-Glo reagent (Promega Corporation, Madison, WI) was added to each well using FRD and after 30min incubation at room temperature, luminescence signal was measured on ViewLux plate reader (PerkinElmer, Shelton, CT).
# Estrogen receptor (Homo sapiens), sequence (P03372 whole entry, looked up): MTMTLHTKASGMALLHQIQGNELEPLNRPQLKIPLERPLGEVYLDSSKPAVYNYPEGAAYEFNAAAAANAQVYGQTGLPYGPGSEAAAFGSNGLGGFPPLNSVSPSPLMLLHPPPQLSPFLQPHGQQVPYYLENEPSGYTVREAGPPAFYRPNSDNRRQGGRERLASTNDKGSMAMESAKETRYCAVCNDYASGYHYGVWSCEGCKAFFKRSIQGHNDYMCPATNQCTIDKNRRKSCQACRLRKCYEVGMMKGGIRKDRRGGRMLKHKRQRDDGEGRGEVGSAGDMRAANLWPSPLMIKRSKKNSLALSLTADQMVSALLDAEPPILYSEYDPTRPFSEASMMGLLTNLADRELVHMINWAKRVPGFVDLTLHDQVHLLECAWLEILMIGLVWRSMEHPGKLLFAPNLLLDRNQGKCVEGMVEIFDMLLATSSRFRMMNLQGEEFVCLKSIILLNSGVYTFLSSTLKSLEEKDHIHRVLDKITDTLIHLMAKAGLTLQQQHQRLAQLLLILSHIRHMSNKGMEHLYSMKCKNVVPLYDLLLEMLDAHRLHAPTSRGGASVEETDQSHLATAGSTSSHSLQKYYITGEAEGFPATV
row,SMILES,outcome
1,Cc1ccc(O)c(C)c1,inactive
2,O=[N+]([O-])c1ccc(Cl)c(Cl)c1,inactive
3,CCNc1nc(Cl)nc(NC(C)C)n1,inactive
4,O=C/C=C/c1ccccc1,inactive
5,CN(C)CCC#N,inactive
6,CCCCC(CC)C(=O)Cl (stereo not given),inactive
7,ClC(Cl)c1ccccc1,inactive
8,CNC(=O)Oc1cccc2ccccc12,inactive
9,Cc1cc(O)ccc1Cl,inactive
10,COS(=O)(=O)OC,inactive
11,CN(C)C(=O)Cl,inactive
12,COP(=S)(OC)Oc1ccc(SC)c(C)c1,inactive
13,Cc1cc(Cl)ccc1OC(C)C(=O)O (stereo not given),inactive
14,Cc1cccc(N)c1,inactive
15,CCSC(=O)N1CCCCCC1,inactive
16,Cl/C=C/Cl,inactive
17,OC[C@@H](O)[C@H]1O[C@@H]2O[C@H](C(Cl)(Cl)Cl)O[C@@H]2[C@H]1O,inactive
18,CC(C)CCCCCCOC(=O)c1ccccc1C(=O)OCCCCCCC(C)C,inactive
19,N#Cc1ccccn1,inactive
20,CNC(=O)O/N=C/C(C)(C)SC,inactive

row,SMILES,outcome
1,O=C(O)Cc1ccccc1,inactive
2,OCc1ccco1,inactive
3,OCC(O)CCl (stereo not given),inactive
4,C=CC#N,inactive
5,CC(C)c1cccc(C(C)C)c1O,inactive
6,Nc1cccc(Cl)c1,inactive
7,Nc1ccc([As](=O)(O)O)cc1,inactive
8,O=C(O)CCCc1ccc(N(CCCl)CCCl)cc1,inactive
9,O=C(O)COc1ccccc1,inactive
10,CNC(=O)O/N=C/C(C)(C)S(C)=O (stereo not given),inactive
11,CNCC(O)c1ccc(O)cc1 (stereo not given),inactive
12,Cc1cccc(N)c1C,inactive
13,Nc1ncc([N+](=O)[O-])s1,inactive
14,Cc1cccc(C)c1N,inactive
15,C=CCN=C=S,inactive
16,c1ccc2c(c1)CCCC2,inactive
17,CNC(=O)O/N=C/C(C)(C)S(C)(=O)=O,inactive
18,C=CC(=O)OCCCCCC(C)C,inactive
19,FC(F)(F)c1ccc(Cl)cc1,inactive
20,CCOc1ccc(N)cc1,inactive
